Data as given in PubChem BioAssay (Tox21).
Results filed as inconclusive are left out. Where a call stands in place of a potency, no number is given. Calls of active or inactive are those of the source. Calls come from the whole dose curve; as a rule, active = well fitted cell-killing curve with a large enough effect in the repeat runs; inconclusive = weak or mixed curves, or effect the other way; inactive = flat fitted curve, though single readings scatter.

experiment: qHTS assay to identify small molecule antagonists of the estrogen receptor alpha (ER-alpha) signaling pathway using the BG1 cell line in the presence of 0.1 nM 17-beta-estradiol - cell viability counter screen (AID 1259241); details: VM7Luc4E2 (BG1) viability, CellTiter-Fluor protease, 22 h, 0.1 nM estradiol agonist added; series mostly up to 92.4 µM; note: nearly all actives have a fitted effect of over 40% in size
Source text: National Center for Advancing Translational Sciences [NCATS]
NIH Chemical Genomics Center [NCGC]
U.S. Environmental Protection Agency [EPA]
National Institutes of Environmental Health Sciences [NIEHS]
National Toxicology Program [NTP]
U.S. Food and Drug Administration [FDA]
Estrogen receptor (ER), a member of the nuclear hormone receptor plays an important role in development, metabolic homeostasis and reproduction. Two subtypes of ER, ER-alpha and ER-beta, have similar expression patterns with some uniqueness in both types. Endocrine disrupting chemicals (EDCs) and their interactions with steroid hormone receptors like ER causes disruption of normal endocrine function. Therefore, it is important to understand the effect of environmental chemicals in ER signaling pathway. For identifying ER antagonists, VM7Luc4E2 cell line was used to screen against Tox21 compound libraries.
VM7Luc4E2 cell line (provided by Denison MS, University of California) endogenously express full-length ER-alpha and is stably transfected with a plasmid containing four estrogen responsive elements (ERE) upstream of a luciferase reporter gene. The current screening for identification of ER-alpha inhibitors against Tox21 compound libraries used lower concentration (0.1 nM) of 17beta-Estradiol as a stimulator. The cytotoxicity of the Tox21 compound libraries against VM7Luc4E2 cell line was tested by measuring live-cell protease activity using CellTiter-Fluor assay in the same wells.
Tox21 Assay Protocol Summary:
VM7Luc4E2 cells were cultured in phenol red free assay medium containing 10% charcoal stripped FBS for 5 days prior to the assay. The cells were dispensed at 4,000 cells/well in 4 uL of assay medium into white wall/solid-bottom 1536-well plates (Corning Life Sciences, Corning, NY) using a Multidrop Combi (ThermoFisher Scientific, Waltham, MA) dispenser. After the assay plates were incubated at 37C and 5% CO2 for 24 hr, 23 nL of compounds dissolved in DMSO, positive controls or DMSO only was transferred to the assay plates by a Pintool station (Kalypsys, San Diego, CA). The transfer of compounds was followed by the addition of 1 uL of 0.1 nM (final concentration) agonist (17beta-Estradiol)/assay medium using a Flying Reagent Dispenser (FRD, Aurora Discovery, San Diego, CA). The plates were incubated at 37C and 5% CO2 for 22 hr. For cytotoxicity assay, 1 uL of CellTiter-Fluor reagent (Promega Corporation, Madison, WI) was added to each well using the FRD and after 30 min incubation at 37C and 5% CO2, The fluorescence intensity was measured using ViewLux plate reader (PerkinElmer, Shelton, CT).
Potency is the fitted concentration of half-maximal effect.

Row | SMILES | Potency | activity change, negative = cytotoxicity
1 | CCOC(=O)[C@H](C)O | inactive | 
2 | C/C=C/C(=O)OCC(C)C | inactive | 
3 | CC1(C)[C@H](C(=O)OCc2cccc(Oc3ccccc3)c2)[C@@H]1C=C(Cl)Cl | inactive | 
4 | N#Cc1ccc(C/C(=N/NC(=O)Nc2ccc(OC(F)(F)F)cc2)c2cccc(C(F)(F)F)c2)cc1 | inactive | 
5 | O=C1C=CC(=O)N1c1cccc(N2C(=O)C=CC2=O)c1 | 68.6 µM (active) | 
6 | O=C(O)C[C@H](O)C[C@H](O)/C=C/c1c(C2CC2)nc2ccccc2c1-c1ccc(F)cc1 |  | 6.55% [at 19 µM] (inactive)
7 | Oc1ccc(Cl)cc1C1CCCC1 | inactive | 
8 | Cn1ccnc1 | inactive | 
9 | CCCCCc1ccc(O)cc1 | inactive | 
10 | Cn1c(=O)[nH]c2ncn(C)c2c1=O | inactive | 
11 | CC(C)c1ccc2sc3ccccc3c(=O)c2c1 | inactive | 
12 | CN1CCN(CCCN2c3ccccc3Sc3ccc(C(F)(F)F)cc32)CC1 | inactive | 
13 | Cc1cc(C)c(O)c(C(C)(C)C)c1 | inactive | 
14 | CN(C/C=C/c1ccccc1)Cc1cccc2ccccc12 | inactive | 
15 | CC(C)=NNC(N)=S | inactive | 
16 | O=C(NCc1ncc(C(F)(F)F)cc1Cl)c1c(Cl)cccc1Cl | inactive | 
17 | [Cl][Eu]([Cl])[Cl] | inactive | 
18 | CC(=O)Nc1ccc(N=Nc2cc(C)ccc2O)cc1 | inactive | 
19 | NCc1cccc(C2CCN(C(=O)c3ccc(C#Cc4ccccc4F)o3)CC2)c1 | 68.6 µM (active) | 
20 | CCCCCCCCCC[N+](C)(CCCCCCCCCC)CCC[Si](OC)(OC)OC | inactive | 

Row | SMILES | Potency | activity change, negative = cytotoxicity
21 | CC/C=C\C/C=C\C/C=C\CCCCCCCC(=O)OC | inactive | 
22 | CCCCCCCCCCCCCCCCCCNC(=O)OC1CCN(C(=O)OC[C@H](COC(=O)N(Cc2cccc[n+]2CC)C(=O)c2ccccc2OC)OC)CC1 | inactive | 
23 | O[Si](c1ccccc1)(c1ccccc1)c1ccccc1 | inactive | 
24 | CCOC(=O)OC(=O)OCC | inactive | 
25 | O=C1CCC/C=C\CCCCCCCCCC1 | inactive | 
26 | CCC(C)(C)c1ccc(CC(C)CN2C[C@@H](C)O[C@@H](C)C2)cc1 (stereo not given in full) | inactive | 
27 | CCC(O)CO (stereo not given) | inactive | 
28 | C=C(C)CCO | inactive | 
29 | Nc1ccc(Cl)c([N+](=O)[O-])c1 | inactive | 
30 | CCCCC/C=C\C=C\C(=O)OCC | inactive | 
31 | CC/C=C(\C)C=O | inactive | 
32 | O=C(c1ccccc1)c1ccc(Cl)cc1 | inactive | 
33 | CSc1nnc(C(C)(C)C)c(=O)[nH]1 | inactive | 
34 | CN1CCN(c2ccccc2/C=C2\SCCN(c3ccc(Cl)c(Cl)c3)C2=O)CC1 | inactive | 
35 | CCC1(C)C(=O)N(Cl)C(=O)N1Cl (stereo not given) | inactive | 
36 | O=C1CCC(=O)N1 | inactive | 
37 | C=CC(=O)OCC(Br)CBr (stereo not given) | inactive | 
38 | Nc1cc([N+](=O)[O-])ccc1Cl | inactive | 
39 | CN1CCN(CCCN2c3ccccc3Sc3ccc(Cl)cc32)CC1 | inactive | 
40 | CCc1cccc(CC)c1 | inactive | 
